Pf Dd2 growth: blocks in vitro growth of P. falciparum Dd2 | P. falciparum Dd2 growth, SYBR Green, 72 h | Potency, µM (top dose mostly 28.9 µM), for the others: top-dose activity, negative = inhibition, actives largely listed as inhibitors | AID 1347417 | 120,000 tested, 4.3% active; active means well fitted inhibition curve with a large enough effect;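 further: plate controls were DMSO vehicle for no effect and reference drug for full effect; nearly all actives have a fitted effect of over 65% in size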
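Readout: SYBR Green fluorescence, 485 nm excitation, 535 nm emission, after ~16 h lysis at 37C. Before that, Dd2-infected red cells (2.5% hematocrit) grew 72 h with compound, 29 uM top final concentration.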
The depositor's hits bear a star; i = inactive; ! = not confirmed by another sample; [ ] = another dose, or the depositor's remark. This excerpt belongs to a sample that is enriched for hits. Potency means the concentration at half of the fitted maximal effect.

SMILES | Pf Dd2 growth
COc1cccc(NS(=O)(=O)c2ccc3c(c2)CCCN3C(=O)C2CCC2)c1 | -23%
CC(O)CCNS(=O)(=O)c1ccc2c(c1)CN(C(=O)c1ccon1)CC2 (stereo not given) | 8%
O=C(Cc1ccc2c(c1)OCO2)N1CCNc2cnc(Nc3cccc(F)c3)nc2C1 | -3%[44.1 µM]
O=C(Nc1nccs1)c1ccc2c(c1)OCCN(CCC(F)(F)F)C2 | -7%[44.1 µM]
C=C[C@H]1CN2CC[C@H]1C[C@@H]2CNCc1ccc(SC)cc1 | 7.1µM*
CC(C)c1ccc(C(=O)N2CCC(N3C(=O)CCC3C(=O)NCc3ccccc3)CC2)cc1 (stereo not given) | -22%
Cc1ccc(CN2CCC(Oc3ccc4ccccc4c3)(C(=O)O)CC2)o1 | -7%
N#Cc1ccc(CN2CCCC(c3nc(-c4cccnc4)no3)CCNC(=O)CC2)cc1 (stereo not given) | 4µM*
C=C[C@H]1CN2CC[C@H]1C[C@@H]2CNC(=O)c1ccc(-c2ccccc2)cc1 | -25%[44.1 µM]
COc1ccc(N2CCN(C3CCCN(CC4CC4)C3)CC2)cc1 (stereo not given) | 5%
Cc1ccc(N(CC(=O)Nc2ccc(OC(F)(F)F)cc2)S(=O)(=O)c2c(C)noc2C)cc1 | -16%
Cc1ccccc1N1Cc2c(NCC3CCCCC3)ncnc2N(C)CC1=O | i
Cc1cc(C)cc(N2CCC(N3CCC(CCC(=O)NC4CC4)CC3)CC2)c1 | -10%
O=C1CCN(S(=O)(=O)c2ccccc2)CCCN(C(=O)CN2CCCCCC2)CCN1 | -2%
COc1ccc(-n2nc(C3CCN(C(=O)c4ccc(F)cc4)CC3)[nH]c2=O)cc1 | i
Cc1cc(C)cc(-n2c(SCC(=O)Nc3ccc4c(c3)OCO4)nc3c([nH]c4ccccc43)c2=O)c1 | -16%
O=c1c2c(CO)c(-c3ccc(F)cc3)nn2ccn1CCc1ccccc1 | i
Cc1csc(NC(=O)c2nc3c(o2)CCN(Cc2cc(F)ccc2F)CC3)n1 | -15%[44.1 µM]
O=C(Cn1ncc2c3ccccc3n(Cc3ccccc3F)c2c1=O)NCCCc1ccccc1 | 4%
COc1ccc2ccc(OCc3nc(C(=O)NCc4csc(N)n4)co3)cc2c1 | -20%
O=C(Nc1ccc2cn[nH]c2c1)c1ccc2c(c1)OCCN(c1ccccc1)C2 | 11µM*
COc1cccc(CC(=O)N2CCCCCCNC(=O)CC2)c1 | -15%
CCSc1ncc(Cl)c(C(=O)Nc2cccc(Cl)c2)n1 | 24%
COc1ccc(NS(=O)(=O)c2cc3c(cc2C)NC(=O)CO3)c(OC)c1 | 4%
Cc1cc(Cl)ccc1NC(=O)C1CN(S(C)(=O)=O)CC12CCCCC2 (stereo not given) | -19%
SMILES | Pf Dd2 growth
COCCCN1CC2(CCN(C(=O)c3nn(C)c4ccccc34)CC2)CC1=O | 0%
CCCC1=Nc2cc(C(=O)NCCc3ccccc3)ccc2Sc2ccc(C)cc21 | 6.3µM*!
CNC(=O)[C@@H]1C[C@H](n2cc(-c3ccc(CN4CC[C@@H](O)C4)cc3)nn2)CN1 | 26%
CN(C)C(=O)c1cc2c(s1)CCC(C(=O)N1CCN(c3ccccc3)CC1)C2 (stereo not given) | i
CCOc1ccccc1NC(=O)N1c2ccccc2CC1c1noc(C(C)C)n1 (stereo not given) | i
COc1ccc(OC)c(S(=O)(=O)N2Cc3ccccc3CC2C(=O)Nc2ccc(Cl)cc2)c1 (stereo not given) | i
COc1ccc(NC(=O)c2ccc3c(c2)CCN3S(=O)(=O)c2ccc(C)cc2)cc1Cl | 8.9µM*
COC[C@@H]1[C@H](C(=O)Nc2ccc(N3CCOCC3)cc2)CCC(=O)N1C | i
CC(O)CN1CC2(CCC1=O)CCN(CCCn1ccnc1)CC2 (stereo not given) | 0%
COc1cc(C(=O)Nc2nc3c(s2)Cc2c(Br)ccc(OC)c2-3)cc(OC)c1OC | 3.2µM*
Cc1noc(C)c1[S+](=O)([O-])N1CCc2nc(C(C)C)nc(-c3ccc(Cl)cc3)c2CC1 | 10%
CC(C)C[C@@H]1N[C@H](C(=O)NCC2CC2)Cc2cn(Cc3cccnc3)c3cccc1c23 | -38%[44.1 µM]
COc1ccc(CC(=O)NC2CCCc3c2[nH]c2ccccc32)cc1OC (stereo not given) | -14%
COCCCN1CC2(CCC1=O)CCN(c1ncnc3onc(C)c13)CC2 | 0%
CCCC(=O)N1Cc2ccccc2CC2(CCCCN2Cc2ccncc2)C1 (stereo not given) | 8.9µM*
O=C1NC2(CCN(Cc3ccsc3)CC2)Oc2ccccc21 | -23%[44.1 µM]
CCSc1nn(CC(=O)Nc2ccc(C(=O)OC)cc2)c(N)c1S(=O)(=O)c1ccc(C)cc1 | -15%
COc1ccccc1C(=O)N1CCn2c(nn(-c3ccc(Cl)cc3)c2=O)C1 | 24%
Cc1cc(C(=O)NC2CCCc3c2[nH]c2c(Cl)cccc32)c2c(C)noc2n1 (stereo not given) | i
COc1ccc(-c2nc(CN3CCC(C(=O)NCCc4ccccc4)CC3)c(C)o2)cc1OC | i
Cc1ccc(C(=O)N2CCc3sc(C(=O)NC(C)c4ccccc4)cc3C2)cc1 (stereo not given) | 7.1µM*
O=C(c1cc2c(s1)CCCC2)N1CCC2(CC1)OCCCC2O (stereo not given) | 3%
COc1ccc(-c2nn(-c3ccccc3C)cc2CN(C)CCN2CCOCC2)cc1F | 11µM*
COc1ccc(N2CCN(C3CCCN(Cc4cc(=O)[nH]c(=O)[nH]4)C3)CC2)cc1 (stereo not given) | -1%
Cc1nc(-c2cccs2)cc([C@H]2CN3CC[C@H]2C[C@@H]3COC(=O)Nc2ccc(C(C)C)cc2)n1 | 7.1µM*
SMILES | Pf Dd2 growth
OCCC1CN(Cc2cc(F)cc(F)c2)CCN1Cc1cccs1 (stereo not given) | -16%
CCc1nc(C)c(C(=O)NCc2cccnc2Oc2ccc(F)c(F)c2)o1 | -15%
Cc1ccc(NC(=O)C2CCCN(c3cn[nH]c(=O)c3)C2)cc1C (stereo not given) | -8%
CCOc1ccc(CN(CCc2ccc3c(c2)OCO3)Cc2ccc(CC)cc2)cc1 | -14%
COc1ccccc1C(=O)N1[C@H]2CC[C@@H]1c1cnc(-c3ccccc3)nc1C2 | i
O=C1CC(c2ccccc2)N(Cc2ccncc2)CCCN(C(=O)c2cc3ccccc3[nH]2)CCN1 (stereo not given) | 3.5µM*
Cc1cnc(CCNC(=O)c2n[nH]c3ccccc23)n1C1CCCC1 | 3.2µM*
Cc1n[nH]c(C)c1S(=O)(=O)N(CC(=O)Nc1ccc(C(F)(F)F)cc1)c1ccc(C(C)C)cc1 | 0%
Cc1ccc(C(=O)N2CCCCCCNC(=O)[C@@H]3C[C@@H](c4nc(C(C)C)no4)C[C@@H]32)s1 | -13%
COc1ccccc1CC(=O)N1CCCc2ncc(C(=O)NCc3cccc(Cl)c3)cc21 | i
Cc1ccc2nc(C3CCN(Cc4ccccc4)CC3)[nH]c(=O)c2c1 | -5%
COC(=O)c1ccc2nc(CO[C@H]3CN(C4CCC4)C[C@H]3F)[nH]c2c1 | -11%[44.1 µM]
Cc1cnc(C(=O)N2CCC(n3nccc3NC(=O)CCOc3ccccc3)CC2)cn1 | -21%
CC(C)C(=O)N1C[C@@H]2CCCN3CCC[C@@H]([C@H]23)[C@H]1CCCC(=O)NCC1CC1 | -1%
CC(C)NC(=O)C1COC2(CCN(C(=O)c3cccc(Cl)c3)CC2)N1C(=O)c1ccc(F)cc1 (stereo not given) | i
Cc1ccc(CNC(=O)CN2C(=O)NC3(CCCCC3)C2=O)cc1 | -2%
COCCCNC(=O)c1c(OCC2CC2)cc(=O)n2c1CCCCC2 | 46%
CC[C@H]1CN2CC[C@H]1C[C@@H]2CNS(=O)(=O)c1cccs1 | -5%[44.1 µM]
Cc1ccc(C2=NC3(CCN(C(=O)c4c[nH]c5ccccc45)CC3)ON2)cc1 | -13%
COCCN1C(=O)c2ccccc2C(C(=O)Nc2ccc3c(c2)OCO3)C12CCCC2 (stereo not given) | 13µM*
C[S+](=O)([O-])N1CCCC(c2nn(-c3ccc(F)cc3)c(=O)[nH]2)C1 (stereo not given) | -3%

Screening data: PubChem, National Center for Advancing Translational Sciences (NCATS)
